The list is not random: actives were taken first. Their share in the collection is about 19%.
DT40 TDP1 CPT = growth inhibition of DT40 Tdp1-/-;hTDP1 cells with camptothecin (screen for TDP1 inhibitors). AID 686979. 420,000 compounds, 12% hits. chicken DT40 Tdp1-/-;hTDP1 cells + 20 nM CPT, ATP luminescence, 48 h. Potency, µM (top dose mostly 46.2 µM), inactives show top-dose activity change, negative = growth inhibition, hits mostly inhibitors; also: potency is read from the fitted curve at half-maximal effect; % is scaled to controls: 0 for no effect and ±100 for the full control effect; nearly all actives have a fitted effect of over 55% in size
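Chicken DT40 Tdp1-/- cells complemented with human TDP1, 400 cells/well, exposed to compounds plus 20 nM camptothecin for at least 48 h at 37 C; viability read as ATP content by CellTiter-Glo luminescence.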
TGFb SMAD3 inh = blocks TGF-b signaling; 410,000 compounds, 1.2% hits; HepG2 CAGA-GFP TGF-b/SMAD3 reporter, GFP fluorescence, 18 h; TGF-beta stimulated, 500 pg/mL final; AID 588855; Potency, µM (series often up to 46.1 µM), for the others: top-dose activity, negative = inhibition, actives largely listed as inhibitors; also: potency is read from the fitted curve at half-maximal effect; % is scaled to controls: 0 for no effect and ±100 for the full control effect; nearly all actives have a fitted effect of over 65% in size
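Inhibition was scored as loss of TGF-beta-induced (500 pg/mL final, 18 hours, 37 degrees C) GFP in HEPG2 cells carrying a CAGA-GFP reporter, in DMEM with 1% FBS. Well GFP was summed per cell; Activity was normalised to unstimulated and stimulated DMSO wells, then concentration-response fitting.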
IL-1B inflam inh = inhibitors of inflammasome signaling (IL-1 beta secretion). THP-1 LPS/ATP IL-1B secretion, AlphaLISA, 16 h; hits give low values. activity change, % at 57.5 µM. 360,000 compounds, 4.7% hits. AID 743279; in the data active = activity change below about -50%; inconclusive = mostly about -30% to -49%; also: % is scaled to controls: 0 for no effect and ±100 for the full control effect
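THP-1 cells pretreated 1 hr with compounds (up to 57.5 uM final), then stimulated with LPS (250 ng/mL final) plus ATP (1.25 mM final); secreted IL-1B measured by AlphaLISA after 16 hr, decreased signal indicating inhibition.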
S-ASM inh = inhibitors of human secretory acid sphingomyelinase; Potency, µM (highest dose often 57.5 µM), inactives show top-dose activity change, negative = inhibition, actives largely listed as inhibitors; 340,000 compounds, 0.006% hits; P17405; placental ASM, HMU-PC fluorogenic substrate, 60 min; AID 504937; also: potency is read from the fitted curve at half-maximal effect
Target sequence (P17405 47-631 limits assumed): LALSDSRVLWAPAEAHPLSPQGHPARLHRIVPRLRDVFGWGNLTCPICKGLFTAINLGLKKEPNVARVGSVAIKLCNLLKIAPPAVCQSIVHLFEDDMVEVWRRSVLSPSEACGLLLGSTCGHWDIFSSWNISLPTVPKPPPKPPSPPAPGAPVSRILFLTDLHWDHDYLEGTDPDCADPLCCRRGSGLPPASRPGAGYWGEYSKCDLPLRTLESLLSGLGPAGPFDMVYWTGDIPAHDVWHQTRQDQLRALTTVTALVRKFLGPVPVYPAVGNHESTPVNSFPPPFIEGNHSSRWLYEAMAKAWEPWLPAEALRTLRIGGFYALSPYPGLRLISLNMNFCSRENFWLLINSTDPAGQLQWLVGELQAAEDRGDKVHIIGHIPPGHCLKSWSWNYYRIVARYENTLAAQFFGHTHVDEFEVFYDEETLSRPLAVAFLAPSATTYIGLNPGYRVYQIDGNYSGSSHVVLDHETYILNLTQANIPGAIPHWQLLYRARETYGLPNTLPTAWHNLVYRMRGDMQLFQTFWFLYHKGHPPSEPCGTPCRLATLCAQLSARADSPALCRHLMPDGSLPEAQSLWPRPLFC
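Fluorogenic HMU-PC substrate (9 uM final) is turned over by placental ASM in 60 min at 37 C after a 10 min compound preincubation. Reaction ended by alkaline stop (pH 10), with fluorescence read at 386/447 nm.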
TDP1 cell noCPT = qHTS for Inhibitors of human tyrosyl-DNA phosphodiesterase 1 (TDP1): qHTS in cells in absence of CPT; 420,000 compounds, 15% hits; DT40 Tdp1-/- hTDP1 cells, no CPT, ATP luminescence, 48 h; AID 686978, 2013; Potency, µM (titrated, usually from 46.2 µM), for inactives: top-dose activity change, negative = growth inhibition, actives largely listed as inhibitors; also: potency is read from the fitted curve at half-maximal effect; % is scaled to controls: 0 for no effect and ±100 for the full control effect; nearly all actives have a fitted effect of over 55% in size
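Cells were dispensed at 400 per well, compounds added by pin tool, plates incubated ≥48 hr at 37 °C, then CellTiter-Glo added for 30 min at room temperature before luminescence reading. Line: DT40 Tdp1-/- complemented with hTDP1; camptothecin omitted.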
HepG2 viability = kills HepG2 cells in TGF-b inhibitor counter-screen; HepG2 CAGA-GFP viability, ATP luminescence, 18 h; Potency, µM (series often up to 46.1 µM), without a hit: top-dose activity change, negative = cytotoxicity, actives largely listed as cytotoxic; 410,000 compounds, 0.76% hits; AID 588856; also: potency is read from the fitted curve at half-maximal effect
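CellTiter-Glo luminescence gave cytotoxicity after 18 hours at 37 degrees C. The cells were HepG2 CAGA-GFP in 1% FBS DMEM, stimulated with 500 pg/mL TGF-beta after compound addition. %Activity was normalised to no-cell wells (complete cell-killing) and DMSO (no toxicity), and curves were fitted and classified.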
* hit, by the source's call; i = inactive; ? = inconclusive; / = not tested or not shown. Unless noted, calls follow the shape of the dose curve; as a rule, active = well fitted curve in the direction sought with a large enough effect; inconclusive = small, poorly fitted or top-dose-only effect, or another doubt; inactive = no such curve, though single readings can be large; an effect the other way counts as inactive or inconclusive.

SMILES	DT40 TDP1 CPT	TGFb SMAD3 inh	IL-1B inflam inh	S-ASM inh	TDP1 cell noCPT	HepG2 viability
Cn1c(=O)[nH]c(=O)c2c1nc(SCC(=O)O)n2Cc1ccccc1	3.7%	2.0%	5.7	7.6%	3.5%	3.4%
C[C@H](/C=C/[C@@]1(O)[C@H](C)C[C@H](O)CC1(C)C)O[C@@H]1O[C@H](CO)[C@@H](O)[C@H](O)[C@H]1O	1.1%	-10.4%	9.3	0.9%	-18.1%	-2.6%
Clc1ccccc1OCc1nnc(-c2ccccc2Br)o1	-6.8%	-7.0%	?	-5.2%	-16.9%	-16.3%
Cc1nc2cc(NC(=O)N3c4ccccc4CC3C)ccc2o1 (stereo unspecified)	?	0.8%	8.0	-0.9%	?	-29.4%
CCC(C)NC(=O)c1ccc(N2CC3CC(C2)c2cccc(=O)n2C3)c(NC(=O)c2c(F)cccc2F)c1 (stereo unspecified)	?	-9.4%	-16.1	/	?	-17.1%
CCN1CCCC1CNC(=O)c1ccc(Sc2ccccc2Cl)c([N+](=O)[O-])c1 (stereo unspecified)	?	3.2%	-50.0*	-6.7%	?	-20.7%
O=C1c2cc([N+](=O)[O-])cc3cc([N+](=O)[O-])cc(c23)C(=O)N1c1ccccn1	20.6µM*	5.62µM*	-99.7*	4.3%	18.4µM*	2.1%
COc1ccccc1-c1c(C#N)c(N)nc2c1CCc1ccccc1-2	6.51µM*	-22.8%	63.5	i	6.51µM*	-53.3%
CCc1cccc(-n2c(=O)c3cccnc3n2CC(=O)NCc2ccccc2Cl)c1	?	0.8%	/	/	?	3.7%
Cc1ccccc1Cn1c(C)c(CNCc2ccccc2)c(C(=O)O)c1C	-1.0%	-14.3%	/	/	-28.3%	-1.9%
CC(=O)O[C@H]1C[C@@]2(O)[C@@H](OC(=O)c3ccccc3)C3[C@@](C)([C@@H](O)C[C@H]4OC[C@@]34OC(C)=O)[C@@H](O)[C@H](OC(C)=O)C(=C1C)C2(C)C (stereo partly specified)	16.4µM*	4.3%	11.6	-1.4%	18.4µM*	-11.5%
O=C(CSc1n[nH]c(=O)[nH]c1=O)N/N=C/c1ccccc1O	13µM*	?	11.2	18.8%	-3.4%	7.1%
CN1C(=S)SC2CS(=O)(=O)CC21C (stereo unspecified)	7.9%	-3.7%	-3.3	3.2%	27.6%	-11.7%
COc1ccccc1CNC(=O)C(=O)NCCC1CCCCN1S(=O)(=O)c1cccs1 (stereo unspecified)	?	9.9%	?	2.3%	?	-30.6%
Cc1ccc(C)c(N2CCN(C(=O)c3cnc4c(-c5ccccc5)c(C)nn4c3C)CC2)c1	25.9µM*	21.8%	/	/	?	-8.4%
CC(C)c1ccc(CN(C(=O)c2ccco2)C2CCS(=O)(=O)C2)cc1 (stereo unspecified)	-3.3%	9.3%	7.2	1.4%	-26.6%	0.0%
Cc1ccc(NC(=O)CSc2nnc(CNC(=O)C34CC5CC(CC(C5)C3)C4)n2-c2ccc(F)cc2)cc1	16.4µM*	?	-13.4	-2.5%	?	-56.5%
O=C(NNc1cc(Cl)cc(Cl)c1)c1cccs1	?	-12.5%	-15.1	-3.8%	18.4µM*	-2.8%
Cc1cc(C)c(OCC(=O)OCC(=O)NC2CCC(C)CC2)c(C)c1 (stereo unspecified)	-1.6%	-10.6%	7.6	-2.7%	-14.8%	-1.9%
COc1ccccc1Nc1nn2c(=O)c3ccc(C(=O)Nc4ccc(F)cc4)cc3nc2s1	2.59µM*	1.2%	/	/	5.8µM*	-5.2%
CCOc1cc(CNCCCN2CCOCC2)ccc1OCC(=O)Nc1cccc2ccccc12	23.1µM*	-21.1%	-5.5	1.2%	3.66µM*	-72.1%
CCOc1cc(NC(=O)c2ccccn2)c(OCC)cc1NC(=O)c1cccc(C)c1	4.11µM*	-24.2%	-2.4	68.9%	1.84µM*	-14.6%
O=C(c1sc2cc([N+](=O)[O-])ccc2c1Cl)N1CCCCC1	-2.4%	-7.6%	?	0.1%	?	-14.6%
COC(=O)C1=C(C)N(Cc2ccccc2)C(=NCc2ccccc2)N[C@H]1c1cccc(F)c1	16.4µM*	?	0.0	-3.2%	8.2µM*	-112.2%
CSc1ccc(/C=N/Nc2nc(C)cc(=O)[nH]2)cc1	5.7%	-2.1%	-17.9	2.6%	-2.0%	-0.8%
SMILES	DT40 TDP1 CPT	TGFb SMAD3 inh	IL-1B inflam inh	S-ASM inh	TDP1 cell noCPT	HepG2 viability
CSc1c(C#N)c(N)nc2sc(C(=O)c3ccccc3)c(N)c12	-2.0%	27.1%	-72.8*	-7.3%	5.9%	21.6%
Cc1c(Cl)ccc2sc(N3CCN(C(=O)C4=COCCO4)CC3)nc12	?	4.1%	-60.9*	/	?	-15.0%
Cc1ccc(N2C(=O)C3C4C=CC(CNC(=S)Nc5cccc(Cl)c5)(O4)C3C2=O)cc1 (stereo unspecified)	?	?	3.5	-5.2%	14.6µM*	-18.1%
CCOC(=O)COc1ccc(CC)cc1C(=O)c1ccn2nc(-c3ccc(Cl)cc3)cc2n1	20.6µM*	?	/	/	20.6µM*	-3.2%
COC1CCC2(C)C(=CCC3C4CC(O)CC4(C)CCC32)C1 (stereo unspecified)	20.6µM*	-16.9%	6.4	-9.3%	20.6µM*	6.9%
COc1ccc(C(C)(NC(C)=O)c2nc(-c3ccc(F)cc3OC)cs2)cc1 (stereo unspecified)	14.6µM*	5.4%	10.9	/	13µM*	-3.5%
O=C(Nc1ccc(-c2nc3cc(NC(=O)c4ccccc4F)ccc3o2)cc1)c1ccccc1F	14.6µM*	2.6%	/	/	13µM*	-7.9%
Cc1cccc2sc(N(Cc3cccnc3)C(=O)c3ccco3)nc12	-1.0%	-21.3%	/	/	-19.2%	-19.9%
COc1ccc(Nc2nc(NCC3CCCO3)c3ccccc3n2)c(OC)c1 (stereo unspecified)	16.4µM*	-22.5%	/	2.1%	14.6µM*	-10.7%
COC(=O)CSc1nnc(-c2ccccc2OC)o1	-16.6%	7.4%	17.2	0.4%	-0.9%	-17.3%
Cc1ccc(-c2nnc(SCC(=O)N/N=C/c3ccccc3C(=O)O)n2-c2ccc(Cl)cc2)cc1	0.1%	-6.7%	0.0	-0.1%	3.6%	-10.3%
CCCc1cnc2c(c1SCC(=O)Nc1cccc(C)c1C)c(=O)n(C)c(=O)n2C	1.9%	6.2%	/	/	0.3%	18.9%
CC(C)(C)n1nnnc1C(c1ccccc1)N1CCN(c2c(Cl)cncc2Cl)CC1 (stereo unspecified)	?	/	-12.0	/	16.4µM*	/
C=CCC[C@H](Cc1ccc(F)cc1)C(=O)OC[C@@H](NC(=O)[C@@H](CC=C)CC(=O)N[C@@H](CO)Cc1ccccc1)C(C)(C)C	20.6µM*	?	-59.5*	-5.6%	20.6µM*	-0.3%

Screening data from PubChem BioAssay.
